From the supplement of paper PMC4709259
Where a name gives a salt, the structure may show the parent alone. ± gives the standard deviation.

How the values were obtained:
Jurkat [1] = experiment: mean cell size (FSC-A) relative to DMSO control (fraction of control); higher = larger cells; conditions: 48 h
Outline: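 Jurkat cells seeded at 600 cells/µl were incubated 1 h, then exposed for 48h to the Enzo Screen-Well FDA Approved Drug Library v2.0 at 25µM in 0.9% (v/v) final DMSO. Drugs that cut counts below 20% of controls were diluted 10-fold and retested, down to 25nM. Cell count and mean cell size (forward scatter area) were read on an Accuri C6 flow cytometer, relative to solvent-only controls. Plates held 6-12 controls; values are means of 3 biological replicates.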

Jurkat [2] = experiment: cell count relative to DMSO control (fraction of control); higher = more cells (less growth inhibition); conditions: 48 h

SMILES	mean cell size (Jurkat [1])	cell count (Jurkat [2])
CCCCCCCN(CC)CCCC(O)c1ccc(NS(C)(=O)=O)cc1 (stereo not drawn) [Ibutilide Fumarate] (concentration: 25 µM)	0.936 ± 0.027	0.903 ± 0.047
C[C@]12CC[C@@H]3c4ccc(O)cc4C[C@@H](CCCCCCCCC[S+]([O-])CCCC(F)(F)C(F)(F)F)[C@H]3[C@@H]1CC[C@@H]2O (stereo partly drawn) [Fulvestrant] (concentration: 25 µM)	0.942 ± 0.0098	0.862 ± 0.061
N=C(N)N [Guanidine·HCl] (concentration: 25 µM)	0.94 ± 0.018	1.02 ± 0.096
Cc1onc(-c2ccccc2)c1C(=O)N[C@@H]1C(=O)N2[C@@H]1SC(C)(C)[C@@H]2C(=O)O [Oxacillin·Na] (concentration: 25 µM)	0.9367 ± 0.005	0.975 ± 0.1
OC[C@H]1O[C@@H](n2cnc3c2N=CNC[C@H]3O)C[C@@H]1O [Pentostatin] (concentration: 25 µM)	0.959 ± 0.029	1.14 ± 0.024
CC(C)N1CCN(c2ccc(OCC3COC(Cn4cncn4)(c4ccc(Cl)cc4Cl)O3)cc2)CC1 (stereo not drawn) [Terconazole] (concentration: 25 µM)	0.891 ± 0.017	0.299 ± 0.11
CN1C(CCl)Nc2cc(Cl)c(S(N)(=O)=O)cc2S1(=O)=O (stereo not drawn) [Methyclothiazide] (concentration: 25 µM)	0.982 ± 0.048	0.633 ± 0.17
C[C@@H]1O[C@@H]1P(=O)(O)O [Fosfomycin Calcium] (concentration: 25 µM)	0.916 ± 0.036	0.474 ± 0.19
CN(Cc1cnc2nc(N)nc(N)c2n1)c1ccc(C(=O)N[C@@H](CCC(=O)O)C(=O)O)cc1 [Methotrexate] (concentration: 25 nM)	1.16 ± 0.035	0.499 ± 0.093
CN(C)CCOC(c1ccccc1)c1ccccc1 [Diphenhydramine·HCl] (concentration: 25 µM)	0.967 ± 0.017	0.987 ± 0.042
O=C(O)c1cc(=O)c2c(OCC(O)COc3cccc4oc(C(=O)O)cc(=O)c34)cccc2o1 [Cromolyn·Na (Disodium Cromoglycate)] (concentration: 25 µM)	0.9231 ± 0.0045	1.05 ± 0.096
O=c1[nH]c(=O)n([C@H]2C[C@H](O)[C@@H](CO)O2)cc1F [Floxuridine] (concentration: 25 nM)	1.06 ± 0.063	0.178 ± 0.096
COc1cccc2c1C(=O)c1c(O)c3c(c(O)c1C2=O)C[C@@](O)(C(=O)CO)C[C@@H]3O[C@H]1C[C@H](N)[C@H](O)[C@H](C)O1 [Doxorubicin·HCl] (concentration: 250 nM)	1.47 ± 0.048	0.234 ± 0.035
NCC[C@H](O)C(=O)N[C@@H]1C[C@H](N)[C@@H](O[C@H]2O[C@H](CN)[C@@H](O)[C@H](O)[C@H]2O)[C@H](O)[C@H]1O[C@H]1O[C@H](CO)[C@@H](O)[C@H](N)[C@H]1O [Amikacin Disulfate] (concentration: 25 µM)	0.994 ± 0.028	0.921 ± 0.014
